Compounds with a hit are over-represented: about 1.6% of the library has one in this group of screens.
PKA-R2B act – activators of PKA-R2B holoenzyme, primary screen, biochemical, fluorescence polarization, Cy5-IP20, human; activation, % at 11.4 µM; PKA-R2B holoenzyme dissociation; R2B truncated from residue 108, S112A mutant; 0% DMSO only, 100% 113 µM cGMP; cAMP-dependent protein kinase catalytic subunit beta (Homo sapiens) + cAMP-dependent …; 0.079% of 340,000 active;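 active = activation above a cutoff set at the mean over all compounds plus 3 SD, cut at about 18% in these data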;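 note: higher means more holoenzyme dissociation and a rise in polarization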
ATG4B inhibitor – ATG4B protease inhibitors, primary screen, biochemical, fluorescence, uHTS | Cysteine protease ATG4B (Homo sapiens), Q9Y4P1 | ATG4B cleavage of LC3-PLA2, NBD-HPC fluorescence, 1 h | inhibition, % at 8.33 µM | 0.51% of 340,000 active; in the data active = inhibition above about 40%
PKA-R1A act – activators of PKA-R1A holoenzyme, primary screen, biochemical, fluorescence polarization, Cy5-IP20, bovine R1A, mouse PKAc. activation, % at 11.4 µM. PKA-R1A dissociation; scaled: DMSO 0%, 113 µM cGMP 100%. AID 504707, 2011. 0.083% of 340,000 active;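 active = percent activation above the mean of all tested compounds plus 3 SD, cut at about 19% in these data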;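 note: higher means more PKAc released from R1A so a rise in polarization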
NRP1-CendR mod – modulators of CendR peptide binding to NRP-1, primary screen, biochemical, fluorescence polarization, uHTS; inhibition, % at 25 µM; FAM-RPARPAR peptide binding to NRP-1; 0.85% of 360,000 active;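 active = inhibition or corrected inhibition above about 18%, plus a signal ratio from 0.5 to 1.5, limit read from the data, passing the limit was not always enough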
VLA-4 inh – inhibition in human VLA-4 binding assay, primary screen, VLA-4 allosteric modulator project, MLPCN library, flow cytometry, VLA-4 expressing cells. ligand binding flow cytometry. inhibition, % (about 7 µM as worked out from the volumes in the protocol). 0.2% of 330,000 active. AID 2557, 2010; in the data active = inhibition above about 50%
Target sequence (P13612 whole entry, looked up): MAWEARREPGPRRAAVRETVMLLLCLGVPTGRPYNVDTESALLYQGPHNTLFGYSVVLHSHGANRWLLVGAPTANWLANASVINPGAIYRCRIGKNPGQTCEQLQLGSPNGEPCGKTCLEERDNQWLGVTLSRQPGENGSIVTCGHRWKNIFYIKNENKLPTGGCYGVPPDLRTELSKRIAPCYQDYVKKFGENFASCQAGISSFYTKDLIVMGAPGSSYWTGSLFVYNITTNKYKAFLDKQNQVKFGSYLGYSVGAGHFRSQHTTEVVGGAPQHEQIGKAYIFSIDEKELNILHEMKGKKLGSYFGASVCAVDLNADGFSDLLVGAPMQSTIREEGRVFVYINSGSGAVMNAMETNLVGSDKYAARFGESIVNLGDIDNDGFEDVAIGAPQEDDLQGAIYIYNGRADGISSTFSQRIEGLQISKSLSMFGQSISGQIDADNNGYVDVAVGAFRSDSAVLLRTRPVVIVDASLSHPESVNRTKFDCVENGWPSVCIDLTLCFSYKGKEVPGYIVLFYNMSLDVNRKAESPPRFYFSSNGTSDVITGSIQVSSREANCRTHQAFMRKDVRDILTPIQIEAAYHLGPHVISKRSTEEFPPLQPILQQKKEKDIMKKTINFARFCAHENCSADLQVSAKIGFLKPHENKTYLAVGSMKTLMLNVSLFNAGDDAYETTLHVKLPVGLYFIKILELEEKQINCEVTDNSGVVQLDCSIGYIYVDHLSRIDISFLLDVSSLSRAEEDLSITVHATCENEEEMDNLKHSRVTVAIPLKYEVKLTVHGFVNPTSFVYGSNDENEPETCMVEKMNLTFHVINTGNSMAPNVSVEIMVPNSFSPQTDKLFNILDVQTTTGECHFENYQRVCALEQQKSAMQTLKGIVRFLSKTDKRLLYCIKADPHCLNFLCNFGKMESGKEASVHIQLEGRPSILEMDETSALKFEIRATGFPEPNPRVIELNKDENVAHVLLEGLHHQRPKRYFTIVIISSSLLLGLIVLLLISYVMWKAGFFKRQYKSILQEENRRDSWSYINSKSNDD
Large screens that a line does not name were inactive.

N#CCS(=O)(=O)c1ccccc1	NRP1-CendR mod 23.7
CCCCCc1c(-c2ccc(OC)cc2)ncn1CCc1ccccc1OC	none (no result: PKA-R2B act, ATG4B inhibitor, PKA-R1A act, VLA-4 inh)
CCCC(=O)N1CCOCC1c1cc(C(=O)NCc2ccccc2)no1 (stereo not drawn)	none (no result: PKA-R2B act, ATG4B inhibitor, PKA-R1A act, VLA-4 inh)
COc1cc(O)c(C(CC(=O)N2CCOCC2)c2ccc3c(c2)OCO3)c(OC)c1 (stereo not drawn)	NRP1-CendR mod 28
Cc1ccc(NC(=O)c2ccc([N+](=O)[O-])cc2)cc1S(=O)(=O)N(C)C	none
COc1ccc(Cl)cc1NC(=O)c1cccc(S(=O)(=O)Nc2c(C)n(C)n(-c3ccccc3)c2=O)c1	none (no result: PKA-R2B act, PKA-R1A act, NRP1-CendR mod, VLA-4 inh)
Cn1c(SCC(=O)Nc2ccc(NC(=O)c3cccc(F)c3)cc2)nnc1-c1ccncc1	none
CCOC(=O)[C@H](O)[C@@H](O)c1cccc([C@H](O)[C@@H](O)C(=O)OCC)c1	NRP1-CendR mod 24
O=C(CN(c1cccc(Br)c1)S(=O)(=O)c1ccccc1)N/N=C/c1cc([N+](=O)[O-])ccc1O	NRP1-CendR mod 50 (no result: PKA-R2B act, PKA-R1A act)
C/C(COc1ccccc1)=N\NC(=O)c1nnn(-c2nonc2N)c1CSc1ccccc1	none
Cc1cc(C)c(NC(=O)CNC(=O)COC(=O)/C=C/c2cccs2)c(C)c1	none
Oc1cccc(C(O)CNCc2ccc(-c3ccccc3)cc2)c1 (stereo not drawn)	NRP1-CendR mod 28
CCCCn1nc(C(=O)Nc2c(C)n(C)n(-c3ccccc3)c2=O)c2ccccc2c1=O	none
O=C(C(=O)c1ccc(O)cc1)c1ccccc1	VLA-4 inh 58.1
Cc1ccc(CN2CC(N3CCN(CC4CC4)CC3)CS2(=O)=O)cc1 (stereo not drawn)	none (no result: PKA-R2B act, ATG4B inhibitor, PKA-R1A act, VLA-4 inh)
O=C(Nc1ccnn1C1CCN(C(=O)c2ccc(F)c(Cl)c2)CC1)C1CC1	none
CC(C)(C)NC(=O)C(c1ccc(O)cc1)N(C(=O)CCC(=O)Nc1nccs1)c1ccccc1F (stereo not drawn)	NRP1-CendR mod 29.0
OC(CN1CCN(c2ccccc2)CC1)Cn1c2ccccc2c2ccccc21 (stereo not drawn)	NRP1-CendR mod 25
CS(=O)(=O)c1cnc(-c2ccccc2)nc1Oc1ccc(Cl)cc1	NRP1-CendR mod 23.0
CSc1cnc2c(=O)[nH]c(=O)n(C)c2n1	NRP1-CendR mod 27
Cc1ccc(N=C2NC(=O)CS2)cc1	none
CC1CCCC(NC(=O)CN2C(=O)NC(C)(c3ccccc3)C2=O)C1C (stereo not drawn)	none (no result: VLA-4 inh)
CCCN1C2CCCC1CC(NC(=O)c1cc(OC)cc(OC)c1)C2 (stereo not drawn)	none
CCCNC(=O)C1(C)CCN(C(=O)COc2ccc(Cl)cc2Cl)C1 (stereo not drawn)	none (no result: PKA-R2B act, ATG4B inhibitor, PKA-R1A act, VLA-4 inh)
C#CC(C)(O)C1CC(CC(=O)O)C1(C)C (stereo not drawn)	none (no result: VLA-4 inh)
COc1ccc(-c2ncncc2-c2csc(C)n2)c(O)c1OC	none
COCCN(C(=O)CN1CCCc2ccccc21)c1c(N)n(Cc2ccccc2)c(=O)[nH]c1=O	NRP1-CendR mod 26
CC(C)C[C@H]1CN(CCCC[C@@H]2CNC(=O)C(=O)N2Cc2ccccc2)C(=O)C(=O)N1CCC1CCCCC1	none (no result: PKA-R2B act, ATG4B inhibitor, PKA-R1A act, VLA-4 inh)
COCCNc1c2c(nc3c(-c4ccccc4)c(C)nn13)CCC2	NRP1-CendR mod 28
CCCNC(=O)c1cc(C2CCCCN2C(=O)c2cc(F)ccc2C)on1 (stereo not drawn)	none (no result: PKA-R2B act, ATG4B inhibitor, PKA-R1A act, VLA-4 inh)
COC(C[C@H]1O[C@H]1[C@@H](O)[C@@H](C)OCc1ccccc1)OC	NRP1-CendR mod 20.2 (no result: VLA-4 inh)
COc1ccc(C2=CC(=O)C[C@H](c3ccc(OC)c(OC)c3)C2)cc1	NRP1-CendR mod 20.6
O=S1(=O)CC(N2CCCCC2)CN1Cc1ccc(F)cc1 (stereo not drawn)	none (no result: PKA-R2B act, ATG4B inhibitor, PKA-R1A act, VLA-4 inh)
COc1ccc(-n2nc3c(N)n[nH]c3cc2=O)cc1	NRP1-CendR mod 28.6
O=C1CSC(c2cn(-c3ccccc3)nc2-c2cccs2)N1CC1CCCO1 (stereo not drawn)	NRP1-CendR mod 32
CC(Oc1ccccc1)C(=O)NC1=NCCS1 (stereo not drawn)	NRP1-CendR mod 33.0
Clc1ccc(Oc2cnc3ccccc3n2)cc1	none
Cc1nn(-c2ccccc2)c(C)c1/C=N\N1CCN(c2ccc(Cl)cc2)CC1	NRP1-CendR mod 25.1
Cc1cccc(Cn2c(N(C)Cc3ccccc3)nc3c2c(=O)[nH]c(=O)n3C)c1	NRP1-CendR mod 26
Cc1c2cc[n+](CCN3CCCCC3)cc2c(C)c2c1[nH]c1ccc(O)cc12	NRP1-CendR mod 33.9 (no result: VLA-4 inh)
Cc1ccc2c(c1)C(=O)C(=O)N2CC(=O)OC(C)C	NRP1-CendR mod 27
COC(=O)[C@H](CCSC)NC(=O)Nc1ccc(OC)c(Cl)c1	NRP1-CendR mod 24.0
O=C(NCC(O)CO)c1ccc2[nH]c3ccccc3c2c1 (stereo not drawn)	none
COc1ccc([C@H]2Cc3cccc(O)c3C(=O)O2)cc1O	NRP1-CendR mod 31.2
CCn1c(COc2c(C)cccc2C)nnc1SCC(=O)N1CCN(c2ccccc2)CC1	NRP1-CendR mod 37
CCOC(=O)[C@H]1[C@H]2COc3cc(OC)ccc3[C@@H]2N2C(=O)c3cc(F)ccc3NC(=O)[C@@]12C	none
O=C(Nc1ccnn1C1CCN(C(=O)c2c(F)cccc2F)CC1)C1CC1	NRP1-CendR mod 24.9
CNC(=O)C(=O)NCC1OCCCN1S(=O)(=O)c1ccc(F)cc1C (stereo not drawn)	NRP1-CendR mod 27.2
CC(=O)c1cccc(OCc2cc(C(=O)NC3CCN(Cc4ccccc4)CC3)no2)c1	NRP1-CendR mod 28
CCCN(CCC)C(=O)CC(c1ccccc1)c1ccc(C)cc1O (stereo not drawn)	none
COc1ccc([C@H]2Cc3cc(O)cc(O)c3C(=O)O2)cc1O	none
COc1ccc(C(=O)Nc2ccc(Cl)cc2C(=O)N2CCOCC2)cc1	none
CCOC(=O)[C@H]1[C@H]2COc3ccc(OC)cc3[C@@H]2N2C(=O)c3ccc(C)cc3NC(=O)[C@@]12C	NRP1-CendR mod 24

Screening results: PubChem, several laboratories
